According to PubChem BioAssay AID1030 (National Center for Advancing Translational Sciences (NCATS), 2008):
The campaign covered roughly 220,000 compounds. About 16,000 (7.3%) were called active. Where a call stands in place of a potency, no number is given. Roughly 25% stayed inconclusive and do not appear here. The call rests on the fitted dose curve; in most records, active means well fitted inhibition curve with a large enough effect (not every such curve was filed as active); inconclusive means small, poorly fitted or top-dose-only effect, or another doubt; inactive means no such curve, though single readings can be large or run the other way. The full list was thinned out, with actives kept by preference.

The compounds below were run against Aldehyde dehydrogenase 1A1 (Homo sapiens) (UniProt P00352) (assay: qHTS Assay for Inhibitors of Aldehyde Dehydrogenase 1 (ALDH1A1)). Settings: Purified ALDH1A1, NADH fluorescence, propionaldehyde substrate; series mostly up to 75.3 µM.
Aldehyde dehydrogenase 1A1 (Homo sapiens), sequence (P00352 whole entry, looked up): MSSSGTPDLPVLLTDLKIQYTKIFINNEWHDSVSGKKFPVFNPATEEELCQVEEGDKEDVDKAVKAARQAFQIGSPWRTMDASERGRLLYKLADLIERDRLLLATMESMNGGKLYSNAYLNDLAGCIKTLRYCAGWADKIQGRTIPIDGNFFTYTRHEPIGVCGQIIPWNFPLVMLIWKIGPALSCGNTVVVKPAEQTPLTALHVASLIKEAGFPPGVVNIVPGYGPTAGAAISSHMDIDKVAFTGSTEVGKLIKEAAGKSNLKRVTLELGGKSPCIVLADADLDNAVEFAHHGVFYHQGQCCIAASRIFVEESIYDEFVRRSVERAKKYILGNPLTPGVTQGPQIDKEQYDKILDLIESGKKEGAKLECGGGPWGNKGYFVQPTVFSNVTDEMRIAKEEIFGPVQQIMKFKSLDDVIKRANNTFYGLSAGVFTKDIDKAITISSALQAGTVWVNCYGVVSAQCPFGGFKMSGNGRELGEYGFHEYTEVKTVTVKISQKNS
Potency means the concentration at half of the fitted maximal effect.

Compound | Potency
CCOc1ccc(OCC)c(NC(=O)C2CCN(S(=O)(=O)c3c(C)noc3C)CC2)c1 | inactive
CC(C)(C)C1CCC(=NNC(=O)c2ccc(Br)o2)CC1 (configuration not stated) | inactive
O=S(=O)(NCCSc1ccccn1)c1ccc(Cl)cc1 | inactive
Cc1ccc(Nc2nc(-c3sc(NC(=O)c4ccccc4)nc3C)cs2)cc1 | 20 µM (active)
Cc1cccc(-n2c(N)c(C(=O)N3CCN(C)CC3)sc2=S)c1 | 22.4 µM (active)
COc1cc(CNC2CCCC2)c(Br)cc1OCc1ccccc1 | inactive
S=C(Nc1ccc2c(c1)OCO2)N1CCCC1 | inactive
CC1=NN(C(=O)c2ccc(Br)cc2)C(O)(c2ccccc2)C1 (configuration not stated) | inactive
O=C(c1ccc(F)cc1)n1c(=S)nc2ccccn21 | 25.1 µM (active)
CCCCN(CC)C(=O)c1ccc2c(c1)OCO2 | inactive
COc1cc(CNc2ncn[nH]2)ccc1OCc1ccccc1C | inactive
CCN(CC)CCNC(=O)c1sc2ncn(CC(=O)Nc3ccc(C)c(Cl)c3)c(=O)c2c1C | inactive
COc1ccc(Nc2cc(C)nc(-n3nc(C)cc3C)n2)cc1 | inactive
O=C(CN1C(=O)COc2ccccc21)Nc1ccc(F)cc1 | 22.4 µM (active)
CCCc1nc(NCc2ccc3c(c2)OCO3)c2nnn(Cc3ccccc3Cl)c2n1 | inactive
Cn1c(=O)cc(OCC(=O)N2CCN(c3ccccc3F)CC2)c2ccccc21 | inactive
Oc1c(C=Nc2cccc3nsnc23)ccc2ccccc12 | 2.82 µM (active)
CCn1c(C(C)C)n[nH]c1=S | inactive
COc1ccc(NC(=O)N2CCC(Cc3ccccc3)CC2)cc1 | inactive
COc1ccc(/C=N/NC(=O)c2ccccc2)cc1OS(=O)(=O)c1ccccc1 | 14.1 µM (active)
Cc1cccc(N2C(=O)c3cccnc3C2=O)c1 | inactive
O=C1CS(=O)CN1c1ccc(Oc2ccccc2)cc1 (configuration not stated) | inactive
CC1CCCN(C(=O)Cn2c(=O)oc3ccccc32)C1 (configuration not stated) | inactive
CCOc1ccc(NC(=O)Nc2cc(C)ccc2OC)cc1 | inactive

Compound | Potency
Cc1cc(C(=O)COC(=O)C2CC2)c(C)n1-c1ccc(F)cc1 | inactive
Cc1ccc(NC(=S)NC(=O)c2ccc(-c3ccccc3)cc2)c(C)c1 | 11.2 µM (active)
Cc1ccc(NC(=S)N(CCCN2CCCC2)Cc2cccn2Cc2ccc(Cl)cc2)cc1 | inactive
O=C(Cn1c2[n+](c3ccc(C(F)(F)F)cc31)CCCCC2)Nc1c(F)cccc1F | inactive
O=C(OCC(=O)N1CCN(C(=O)c2ccco2)CC1)c1ccccc1Cc1ccccc1 | inactive
COc1ccc2c(c1)C(c1cccs1)=NNC(c1cccnc1)=N2 | inactive
CCOC(=O)c1c(NC(=S)NC(=O)c2ccco2)sc2c1CCCC2 | inactive
COc1cccc(CC2(CO)CCN(Cc3cnc(-c4cccc(C)c4)nc3)CC2)c1 | inactive
Cc1sc2nc(CSCC(=O)Nc3c(Cl)cccc3Cl)[nH]c(=O)c2c1C | inactive
Cc1ccc(S(=O)(=O)NCC(=O)OCC(=O)N2CCc3ccccc32)cc1 | inactive
Cc1nc([N+](=O)[O-])c(NCCCO)n1Cc1ccccc1 | inactive
CCc1nnc(NC(=O)Cc2cccs2)s1 | inactive
CCn1cc(C(=O)NCCCN2CCCCCC2)c(=O)c2cc(S(=O)(=O)N3CCc4ccccc4C3)ccc21 | 7.94 µM (active)
CCCCCCCC1=Cc2ccc(F)cc2C(C(C(=O)OC)C(=O)OC)N1C(=O)OC (configuration not stated) | inactive
CCOC(=O)NC(=O)/C(C#N)=C\c1ccccc1 | 7.08 µM (active)
O=C(CSc1ccc2nnc(-c3ccccc3)n2n1)N1CCCc2ccccc21 | inactive
Cc1ccc(NC(=S)N(CCCN2CCC(C)CC2)Cc2ccco2)cc1 | inactive
CC(C)=C1C2CCC1C1C(=O)N(NC(=O)c3ccco3)C(=O)C21 (configuration not stated) | inactive
Cc1ccc(NC(=O)c2cccnc2C(=O)Nc2ccc(C)cc2)cc1 | inactive
O=C(NCCCN1CCOCC1)c1ccccc1NS(=O)(=O)c1ccc(Br)cc1 | inactive
CCN1CCN(c2ccc(NC(=O)c3cnccn3)cc2)CC1 | inactive
C=CCN(CC=C)S(=O)(=O)c1ccc(C(=O)Nc2nc3c(s2)CCc2ccccc2-3)cc1 | inactive
COC(=O)c1ccc(N(CC(=O)NC2CCCC2)C(=O)CNC(=O)c2ccco2)cc1 | inactive
CC(=O)c1cccc(CN2CCC(CO)(Cc3ccccc3)CC2)c1 | inactive

Compound | Potency
O=C(NCc1ccccc1Cl)c1csc2c1CCCCC2 | inactive
Cc1cccc(C)c1NC(=O)Nc1ccccc1-n1ccnc1 | inactive
CCOC(=O)CCCN1CC(O)=C(c2nc3ccccc3s2)C1=N | inactive
COC(=O)c1ccccc1NC(=O)c1ccccc1NS(C)(=O)=O | inactive
CC(=O)N1CCN(CCN=CC2=C(O)CC(C)(C)CC2=O)CC1 | inactive
O=C(Oc1ccccc1)Oc1ccc2c(c1)oc(=O)c1ccccc12 | 17.8 µM (active)
O=C(NCc1ccccc1Cl)C1CCCO1 (configuration not stated) | inactive
COCCOC(=O)C1=C(C)NC(=O)NC1c1ccc(Cl)cc1 (configuration not stated) | inactive
Cc1ccc(C(=O)OC(C)CN2CCOCC2)cc1 (configuration not stated) | inactive
CCC1CO/C(=C(\C(=C(Cl)Cl)N2CCOCC2)[N+](=O)[O-])N1 (configuration not stated) | inactive
NC(=O)Cn1nc([N+](=O)[O-])nc1Oc1ccc(Br)cc1 | inactive
Cc1cccc(N(CC(=O)N2CCOCC2)S(C)(=O)=O)c1 | inactive
CCOc1ccc(-n2c(SCC(=O)NC3CCS(=O)(=O)C3)nnc2-c2cccnc2)cc1 (configuration not stated) | inactive
NS(=O)(=O)c1ccc(N2C(=O)C3C4CC(C(Br)C4Br)C3C2=O)cc1 (configuration not stated) | inactive
COc1ccc(CCn2c(NCCCN3CCOCC3)nc3c2c(=O)[nH]c(=O)n3C)cc1 | inactive
CC(C)CCN1CCN(C/C=C/c2ccco2)CC1CCO (configuration not stated) | 28.2 µM (active)
O=c1[nH]c(CN2CCOCC2)nc2cc(Cl)ccc12 | inactive
Cc1ccc(C2CC2C(=O)NN)cc1 (configuration not stated) | 14.1 µM (active)
O=C(c1ccc(F)cc1)N1CCCC(c2nc(-c3cccs3)no2)C1 (configuration not stated) | inactive
O=C(CN1C(=O)CC(c2ccccc2)S(=O)(=O)c2ccccc21)NC1CCCC1 (configuration not stated) | inactive
C#CCN1C(=O)C(O)(CC(=O)c2cc(OC)ccc2OC)c2ccccc21 (configuration not stated) | 3.55 µM (active)
S=c1[nH]nc(CSCc2ccc(Cl)cc2Cl)n1-c1ccccc1 | 3.55 µM (active)
Cc1ccc(C(=O)NC(=S)Nc2ccccc2C)cc1 | inactive
CC(=O)NC(CC(=O)O)c1ccc(F)cc1 (configuration not stated) | inactive
